A short description of experiment [1]: NCI Yeast Anticancer Drug Screen. Data for the rad50 strain (AID 155).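 Also: 0% = growth of vehicle-only cultures of the same strain.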 Particulars: S. cerevisiae rad50 strain growth inhibition, stronger effect = higher value; at 50.0 µM unless noted. A digest of the protocol: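 Relative growth inhibition (compound vs vehicle) was measured in yeast with a defined repair-gene alteration.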
Experiment [2] can be described thus: NCI Yeast Anticancer Drug Screen. Data for the mec2-1 strain (AID 157). The following applies: S. cerevisiae mec2-1 strain, stronger effect = higher value; at 50.0 µM unless noted. A digest of the protocol: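 Test agents were screened against the mec2-1 yeast strain, with defined DNA repair or cell cycle alteration. Growth was scored as inhibition against vehicle-only controls.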

The nature of experiment [3]: NCI Yeast Anticancer Drug Screen. Data for the sgs1 mgt1 strain (AID 161).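 Also: 0% = growth of cultures given vehicle only.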 The following applies: S. cerevisiae sgs1 mgt1 strain, stronger effect = higher value; at 50.0 µM unless noted. A digest of the protocol: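 Mutant yeast exposed to compound; growth scored against vehicle-only wells.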
The nature of experiment [4]: NCI Yeast Anticancer Drug Screen. Data for the cln2 rad14 strain (AID 165).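 Also: 0% = growth equal to vehicle treated cultures.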 The following applies: S. cerevisiae cln2 rad14 strain, stronger effect = higher value; at 50.0 µM unless noted. A digest of the protocol:
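Growth of compound-exposed yeast (cln2 rad14 genotype) measured and expressed as inhibition relative to vehicle.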

Experiment [5] is described as follows: NCI Yeast Anticancer Drug Screen. Data for the bub3 strain (AID 167). Particulars: S. cerevisiae bub3 mutant strain, stronger effect = higher value; at 50.0 µM unless noted. The gist of the method:
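Screening used yeast with an engineered genetic alteration affecting cell cycle control. Compound-exposed cultures were compared with vehicle cultures, and reduced growth was taken as inhibition.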

Experiment [6] is described as follows: NCI Yeast Anticancer Drug Screen. Data for the mlh1 rad18 strain (AID 175). Particulars: S. cerevisiae mlh1 rad18 strain growth inhibition, stronger effect = higher value; at 50.0 µM unless noted. The gist of the method:
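In this whole-cell yeast screen, a strain with altered DNA damage repair is challenged with compound, and its growth is measured against matched vehicle-treated controls.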

Molecules are shown by their SMILES. The panel holds about 79,000 compounds, 15% with a hit somewhere; the sample as a whole holds those more often. A number with no mark means an inactive call. The source made the active and inactive calls. Rule as the data show it: active = growth inhibition above about 70%; inactive = the rest.

In the case of `CNC(=O)Nc1c(C)cccc1C`, the growth inhibition was 0.05% in experiment [1]; 6.1% in experiment [2]; -0.2% in experiment [3]; -26.2% in experiment [4]; 0.05% in experiment [5]; 4.05% in experiment [6].

As for `CC(N1CCS(=O)(=O)CC1)P(=O)(O)O` (stereo not given), the growth inhibition in experiment [1] was 0.3%; in experiment [2] it was 8.3%; in experiment [3] it was 8.8%; in experiment [4], -8.5%; in experiment [5] it was 17.8%; in experiment [6], 2.3%.

For the molecule `COc1ccc(C=Nc2ccccc2C(=O)O)cc1`, the growth inhibition in experiment [1] was 0.2%; in experiment [2], 7.1%; in experiment [3], 0.65%; in experiment [4] it was -41.9%; in experiment [5], 24.3%; in experiment [6] it was 5.9%.

Take `Clc1cccc(Nc2ncnc3nc[nH]c23)c1`: the growth inhibition in experiment [1] is 7.15%; in experiment [2], 0.25%; in experiment [3], 5.1%; in experiment [4], -12.2%; in experiment [5], -12.9%; in experiment [6] it was 0.5%.

Turning to `C=CCNC(=S)N/C=C(\C#N)C(N)=O`, the growth inhibition was -24.4% in experiment [1]; -40.3% in experiment [2]; -27.2% in experiment [3]; -7.15% in experiment [4]; -12.6% in experiment [5]; -41.5% in experiment [6].

With `N#CC1CC2CC1C1OC21` (stereo not given), the growth inhibition in experiment [1] was -15.4%; in experiment [2], -10.3%; in experiment [3], -14.1%; in experiment [4] it was 9.35%; in experiment [5], -2.25%; in experiment [6], -5.9%.

As to `O=C(O)c1ccc(NCn2c(=S)sc3ccccc32)cc1`, the growth inhibition in experiment [1] was 6.45%; in experiment [2], 3%; in experiment [3], 52%; in experiment [4], 26.9%; in experiment [5], 11.8%; in experiment [6] it was 11.1%.

In the case of `COc1ccc(C(c2ccc(OC)cc2)N2C(=O)CCC2C(=O)O)cc1` (stereo not given), the growth inhibition in experiment [1] was -28.6%; in experiment [2] it was 21.2%; in experiment [3], -48.8%; in experiment [4] it was 17.1%; in experiment [5], -1%; in experiment [6], -12.6%.

For the molecule `O=C1c2ccccc2C(=O)c2c3c(cc(NCCNCCO)c21)N(CCO)CCN3`, the growth inhibition is 29.4% in experiment [1]; 18.4% in experiment [2]; 33.8% in experiment [3]; 10.3% in experiment [4]; 34.8% in experiment [5]; 29.1% in experiment [6].

`CCN(CC)CCCNc1ncnc2c1C(c1ccccc1)c1ccccc1-2` (stereo not given): the growth inhibition is 8.5% in experiment [1]; -14.7% in experiment [2]; 1.7% in experiment [3]; 6% in experiment [4]; -4.85% in experiment [5]; -6.9% in experiment [6].

Turning to `COc1ccc(O)cc1C=O`, the growth inhibition in experiment [1] is -6.4%; in experiment [2] it was -7.05%; in experiment [3], -10.6%; in experiment [4], 4%; in experiment [5], -7.35%; in experiment [6], -4.75%.

Turning to `O=C1c2scc(-c3ccc(F)cc3)c2-n2cccc21`, the growth inhibition in experiment [1] is 7.8%; in experiment [2] it was 12.5%; in experiment [3] it was 7.6%; in experiment [4], 3.7%; in experiment [5] it was 8.65%; in experiment [6], 24.1%.

As to `CC(C)(C)OC(=O)c1ccccc1C(=O)c1ccccc1`, the growth inhibition is -0.4% in experiment [1]; -1.2% in experiment [2]; -4.8% in experiment [3]; 14.3% in experiment [4]; 9.05% in experiment [5]; -10.8% in experiment [6].

On to `O=C(N/N=C/c1ccc2c(c1)OCO2)c1ccccc1`, for which the growth inhibition in experiment [1] was 12.7%; in experiment [2], -11.1%; in experiment [3], 6.25%; in experiment [4] it was -35.5%; in experiment [5], 1.8%; in experiment [6], 22.4%.

On to `O=C(O)COc1ccc(F)cc1F`, for which the growth inhibition in experiment [1] is -22.5%; in experiment [2] it was -3.05%; in experiment [3], 1.65%; in experiment [4] it was -31.4%; in experiment [5] it was 0.95%; in experiment [6], -16.4%.

Consider `CCCCCCCOC(=O)CO`, for which the growth inhibition in experiment [1] was 22.4%; in experiment [2], 6.65%; in experiment [3], 16.2%; in experiment [4], 16.9%; in experiment [5], 1.95%; in experiment [6] it was 19.4%.

On to `CC(=O)OC1CCC(=O)C2C(C(=O)O)CCCC12` (stereo not given), for which the growth inhibition is 6.9% in experiment [1]; -21.8% in experiment [2]; -19.2% in experiment [3]; -6.1% in experiment [4]; -1.75% in experiment [5]; 0.25% in experiment [6].

Regarding `O=[N+]([O-])c1ccc(/C=C(/c2ccc([N+](=O)[O-])o2)S(=O)(=O)c2ccccc2)cc1`, the growth inhibition in experiment [1] is 64.8%; in experiment [2], 13.8%; in experiment [3] it was 76.8% (active); in experiment [4] it was 43%; in experiment [5], -1.25%; in experiment [6] it was 60.5%.

`O=C(Cc1ccccc1)c1ccccc1C(=O)NCc1ccncc1`: the growth inhibition in experiment [1] is 1.7%; in experiment [2], 2.05%; in experiment [3], 2.25%; in experiment [4] it was -20.5%; in experiment [5], 9%; in experiment [6], -0.6%.

Turning to `C#CC(C)(O)CCC(C)C` (stereo not given), the growth inhibition in experiment [1] is -10%; in experiment [2], -16.1%; in experiment [3] it was -3.3%; in experiment [4], 14.5%; in experiment [5], 10.8%; in experiment [6] it was -16.9%.

The values are drawn from PubChem BioAssay (NCI).
